PMC7862700, “An all-to-all approach to the identification of sequence-specific readers for epigenetic DNA modifications on cytosine”

Legend:
Experiment in all cases: DAPPL (digital affinity profiling via proximity ligation, sequencing); 10 mM Tris-HCl pH 7.5, 50 mM NaCl, 1 mM DTT, 4% glycerol, room temperature, 30 min; GST-TFs on glutathione beads, 16-mer random dsDNA library, 0.1% formaldehyde crosslink after washing; high values mean tight binding
[1] = biological target: T1, FEV (Homo sapiens, UniProt Q99581 1-238); settings: protein: recombinant; tags: N-terminal GST; dsDNA, one strand shown
T1 sequence: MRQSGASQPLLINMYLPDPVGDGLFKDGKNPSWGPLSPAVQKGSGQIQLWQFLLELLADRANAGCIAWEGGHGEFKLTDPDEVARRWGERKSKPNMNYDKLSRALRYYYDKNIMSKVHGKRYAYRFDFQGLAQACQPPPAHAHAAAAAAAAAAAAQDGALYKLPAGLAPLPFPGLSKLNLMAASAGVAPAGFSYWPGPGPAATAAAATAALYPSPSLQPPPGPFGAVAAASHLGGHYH
Outline: (§1)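 In yeast, human transcription factors were expressed with a GST fusion, then pulled down on glutathione beads and given DNA barcodes. Pooled with a tag-only sample, they were exposed to 200 nmole of a 16-mer random double-stranded DNA library (Tris/NaCl/DTT/glycerol buffer, room temperature, 30 min), washed, crosslinked with 0.1% formaldehyde, proximity-ligated using BsaI/T4 ligase for 1 h at 37 °C, PCR-amplified and read on an Illumina NextSeq500. Each hexamer's frequency of reads for a factor, divided by the matching frequency for the tag-only sample, gives the binding signal.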

[2] = biological target: ETV5 (Homo sapiens, UniProt P41161 1-510); settings: protein: recombinant; tags: N-terminal GST; dsDNA, one strand shown
Chain of ETV5 (P41161 whole entry): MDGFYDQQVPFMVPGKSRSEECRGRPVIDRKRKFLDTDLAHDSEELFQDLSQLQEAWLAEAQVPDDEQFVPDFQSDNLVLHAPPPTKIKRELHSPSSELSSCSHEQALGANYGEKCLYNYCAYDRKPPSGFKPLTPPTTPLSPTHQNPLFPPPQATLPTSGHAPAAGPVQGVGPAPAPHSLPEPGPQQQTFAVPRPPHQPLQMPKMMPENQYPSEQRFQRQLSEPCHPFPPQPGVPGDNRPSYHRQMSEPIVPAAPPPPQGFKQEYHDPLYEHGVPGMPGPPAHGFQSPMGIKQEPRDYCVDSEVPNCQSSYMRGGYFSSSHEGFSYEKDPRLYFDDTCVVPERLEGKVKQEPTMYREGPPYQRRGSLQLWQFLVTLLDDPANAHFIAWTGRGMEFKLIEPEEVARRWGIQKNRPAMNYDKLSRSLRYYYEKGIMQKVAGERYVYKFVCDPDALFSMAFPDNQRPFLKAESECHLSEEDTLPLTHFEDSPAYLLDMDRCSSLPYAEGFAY
Outline: as §1

[3] = biological target: HSF1 (Homo sapiens, UniProt Q00613 1-529); settings: protein: recombinant; tags: N-terminal GST; chain copies: 3; dsDNA, one strand shown
Chain of HSF1 (Q00613 whole entry): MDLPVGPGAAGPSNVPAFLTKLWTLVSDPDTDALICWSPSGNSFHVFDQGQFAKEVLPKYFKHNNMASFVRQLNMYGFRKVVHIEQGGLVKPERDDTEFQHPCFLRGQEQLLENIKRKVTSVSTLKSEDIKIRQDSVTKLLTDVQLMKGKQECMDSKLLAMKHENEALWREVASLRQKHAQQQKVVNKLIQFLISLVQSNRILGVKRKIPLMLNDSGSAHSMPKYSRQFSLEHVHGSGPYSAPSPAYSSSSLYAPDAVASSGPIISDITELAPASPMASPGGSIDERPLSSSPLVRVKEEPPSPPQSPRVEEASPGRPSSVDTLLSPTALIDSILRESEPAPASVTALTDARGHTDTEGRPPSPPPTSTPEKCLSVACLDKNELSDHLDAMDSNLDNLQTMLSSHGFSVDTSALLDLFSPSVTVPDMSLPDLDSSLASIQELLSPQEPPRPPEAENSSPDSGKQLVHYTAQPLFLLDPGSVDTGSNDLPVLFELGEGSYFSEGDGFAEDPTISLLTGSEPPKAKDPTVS
Outline: as §1

[4] = biological target: T2, SPIC (Homo sapiens, UniProt Q8N5J4 1-248); settings: protein: recombinant; tags: N-terminal GST; dsDNA, one strand shown
T2 sequence: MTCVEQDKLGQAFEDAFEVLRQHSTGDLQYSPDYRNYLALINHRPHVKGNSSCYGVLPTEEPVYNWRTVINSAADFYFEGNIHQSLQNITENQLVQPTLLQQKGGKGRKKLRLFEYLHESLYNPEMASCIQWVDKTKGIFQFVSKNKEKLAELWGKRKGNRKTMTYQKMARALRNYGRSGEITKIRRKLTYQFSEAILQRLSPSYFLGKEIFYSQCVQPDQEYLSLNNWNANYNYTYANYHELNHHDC
Outline: as §1

[5] = biological target: ELF4 (Homo sapiens, UniProt Q99607 1-663); settings: protein: recombinant; tags: N-terminal GST; dsDNA, one strand shown
Chain of ELF4 (Q99607 whole entry): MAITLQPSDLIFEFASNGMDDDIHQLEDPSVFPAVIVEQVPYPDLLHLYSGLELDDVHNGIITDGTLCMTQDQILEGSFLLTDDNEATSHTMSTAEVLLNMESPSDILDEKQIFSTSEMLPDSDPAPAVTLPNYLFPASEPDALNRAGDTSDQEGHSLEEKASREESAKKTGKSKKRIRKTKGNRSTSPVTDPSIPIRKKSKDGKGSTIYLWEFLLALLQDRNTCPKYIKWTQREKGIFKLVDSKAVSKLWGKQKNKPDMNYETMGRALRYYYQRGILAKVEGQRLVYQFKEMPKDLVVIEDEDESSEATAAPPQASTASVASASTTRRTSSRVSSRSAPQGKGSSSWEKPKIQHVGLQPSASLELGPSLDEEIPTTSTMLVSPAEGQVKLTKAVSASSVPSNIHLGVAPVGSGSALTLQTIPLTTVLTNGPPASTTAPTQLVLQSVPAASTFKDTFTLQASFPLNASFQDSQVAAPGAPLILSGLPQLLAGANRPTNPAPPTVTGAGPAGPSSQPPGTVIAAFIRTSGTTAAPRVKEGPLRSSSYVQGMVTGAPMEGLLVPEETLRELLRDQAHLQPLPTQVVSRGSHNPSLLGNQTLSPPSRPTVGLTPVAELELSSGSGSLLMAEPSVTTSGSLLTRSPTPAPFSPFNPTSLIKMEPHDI
Outline: as §1

[6] = biological target: T3, ELF3 (Homo sapiens, UniProt P78545 1-371); settings: protein: recombinant; tags: N-terminal GST; dsDNA, one strand shown
T3 sequence: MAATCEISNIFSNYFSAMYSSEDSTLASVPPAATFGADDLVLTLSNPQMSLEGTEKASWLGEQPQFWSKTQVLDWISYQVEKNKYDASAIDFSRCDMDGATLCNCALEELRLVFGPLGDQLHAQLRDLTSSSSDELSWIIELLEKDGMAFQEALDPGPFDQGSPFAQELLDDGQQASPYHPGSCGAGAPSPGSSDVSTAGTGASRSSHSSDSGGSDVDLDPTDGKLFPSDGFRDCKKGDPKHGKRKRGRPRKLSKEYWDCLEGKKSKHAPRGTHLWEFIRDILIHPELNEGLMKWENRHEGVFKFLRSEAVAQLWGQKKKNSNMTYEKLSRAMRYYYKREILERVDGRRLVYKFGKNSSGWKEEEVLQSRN
Outline: as §1

[7] = biological target: ETV1 (Homo sapiens, UniProt P50549 1-477); settings: protein: recombinant; tags: N-terminal GST; dsDNA, one strand shown
Chain of ETV1 (P50549 whole entry): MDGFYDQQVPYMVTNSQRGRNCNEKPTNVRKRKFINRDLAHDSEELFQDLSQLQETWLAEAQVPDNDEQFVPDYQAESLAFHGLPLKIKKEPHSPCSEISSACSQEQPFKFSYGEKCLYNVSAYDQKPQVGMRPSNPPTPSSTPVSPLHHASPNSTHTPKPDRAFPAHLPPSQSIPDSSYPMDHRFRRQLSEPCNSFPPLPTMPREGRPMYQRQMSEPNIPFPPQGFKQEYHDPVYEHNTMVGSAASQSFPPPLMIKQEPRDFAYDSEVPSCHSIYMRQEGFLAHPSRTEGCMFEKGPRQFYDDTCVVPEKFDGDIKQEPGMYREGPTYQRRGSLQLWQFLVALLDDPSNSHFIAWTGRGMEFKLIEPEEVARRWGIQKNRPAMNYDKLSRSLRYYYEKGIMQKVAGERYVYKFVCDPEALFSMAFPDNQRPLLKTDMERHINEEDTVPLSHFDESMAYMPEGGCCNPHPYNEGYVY
Outline: as §1

[8] = biological target: T4, ERF (Homo sapiens, UniProt P50548 1-548); settings: protein: recombinant; tags: N-terminal GST; dsDNA, one strand shown
T4 sequence: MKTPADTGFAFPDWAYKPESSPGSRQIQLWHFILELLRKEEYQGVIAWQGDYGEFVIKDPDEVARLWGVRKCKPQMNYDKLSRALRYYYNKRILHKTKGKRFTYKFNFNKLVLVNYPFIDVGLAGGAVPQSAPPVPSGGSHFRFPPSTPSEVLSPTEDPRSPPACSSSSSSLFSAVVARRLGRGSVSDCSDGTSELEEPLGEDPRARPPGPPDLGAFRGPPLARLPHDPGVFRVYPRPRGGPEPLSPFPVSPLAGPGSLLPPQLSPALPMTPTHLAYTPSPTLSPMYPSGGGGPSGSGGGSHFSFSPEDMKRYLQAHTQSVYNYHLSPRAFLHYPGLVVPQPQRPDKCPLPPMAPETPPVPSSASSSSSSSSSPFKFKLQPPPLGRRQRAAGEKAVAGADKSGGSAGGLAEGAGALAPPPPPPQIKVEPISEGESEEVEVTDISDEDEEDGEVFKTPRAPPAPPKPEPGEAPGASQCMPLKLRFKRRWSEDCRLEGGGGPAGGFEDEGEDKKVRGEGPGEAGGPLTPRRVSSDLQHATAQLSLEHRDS
Outline: as §1

[9] = biological target: T5, ETV3L (Homo sapiens, UniProt Q6ZN32 1-361); settings: protein: recombinant; tags: N-terminal GST; dsDNA, one strand shown
T5 sequence: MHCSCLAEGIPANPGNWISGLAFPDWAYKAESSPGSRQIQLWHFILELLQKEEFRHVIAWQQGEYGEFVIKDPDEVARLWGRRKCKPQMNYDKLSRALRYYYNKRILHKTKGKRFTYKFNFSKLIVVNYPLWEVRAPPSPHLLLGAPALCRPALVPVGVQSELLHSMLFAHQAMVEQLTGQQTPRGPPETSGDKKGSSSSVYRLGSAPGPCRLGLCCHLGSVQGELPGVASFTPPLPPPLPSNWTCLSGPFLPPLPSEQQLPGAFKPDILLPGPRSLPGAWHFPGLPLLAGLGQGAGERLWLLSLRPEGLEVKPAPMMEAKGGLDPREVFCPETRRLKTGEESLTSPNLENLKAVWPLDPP
Outline: as §1

[10] = biological target: T6, ETS2 (Homo sapiens, UniProt P15036 1-469); settings: protein: recombinant; tags: N-terminal GST; dsDNA, one strand shown
T6 sequence: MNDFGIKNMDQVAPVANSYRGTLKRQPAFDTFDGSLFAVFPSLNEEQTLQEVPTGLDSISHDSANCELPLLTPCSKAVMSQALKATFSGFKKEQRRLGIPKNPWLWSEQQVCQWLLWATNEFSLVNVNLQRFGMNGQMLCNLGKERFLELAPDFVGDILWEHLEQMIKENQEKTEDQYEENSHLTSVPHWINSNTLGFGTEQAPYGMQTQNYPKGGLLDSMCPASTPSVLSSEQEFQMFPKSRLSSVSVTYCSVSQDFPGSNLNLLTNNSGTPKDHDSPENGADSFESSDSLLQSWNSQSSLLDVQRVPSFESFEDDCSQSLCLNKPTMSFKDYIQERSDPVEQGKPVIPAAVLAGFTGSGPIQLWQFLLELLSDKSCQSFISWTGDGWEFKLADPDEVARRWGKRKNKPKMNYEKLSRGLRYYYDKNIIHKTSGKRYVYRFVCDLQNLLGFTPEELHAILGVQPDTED
Outline: as §1

[11] = biological target: T7, SPDEF (Homo sapiens, UniProt O95238 1-335); settings: protein: recombinant; tags: N-terminal GST; dsDNA, one strand shown
T7 sequence: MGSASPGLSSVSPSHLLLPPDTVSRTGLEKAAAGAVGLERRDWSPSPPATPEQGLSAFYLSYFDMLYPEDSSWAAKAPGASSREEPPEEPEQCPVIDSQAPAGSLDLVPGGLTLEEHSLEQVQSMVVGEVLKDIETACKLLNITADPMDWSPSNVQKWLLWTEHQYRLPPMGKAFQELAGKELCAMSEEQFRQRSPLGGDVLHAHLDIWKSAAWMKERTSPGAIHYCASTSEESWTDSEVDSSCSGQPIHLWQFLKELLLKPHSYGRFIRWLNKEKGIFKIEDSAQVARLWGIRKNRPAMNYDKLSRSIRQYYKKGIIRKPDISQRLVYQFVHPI
Outline: as §1

[12] = biological target: T8, ETV7 (Homo sapiens, UniProt Q9Y603 1-341); settings: protein: recombinant; tags: N-terminal GST; dsDNA, one strand shown
T8 sequence: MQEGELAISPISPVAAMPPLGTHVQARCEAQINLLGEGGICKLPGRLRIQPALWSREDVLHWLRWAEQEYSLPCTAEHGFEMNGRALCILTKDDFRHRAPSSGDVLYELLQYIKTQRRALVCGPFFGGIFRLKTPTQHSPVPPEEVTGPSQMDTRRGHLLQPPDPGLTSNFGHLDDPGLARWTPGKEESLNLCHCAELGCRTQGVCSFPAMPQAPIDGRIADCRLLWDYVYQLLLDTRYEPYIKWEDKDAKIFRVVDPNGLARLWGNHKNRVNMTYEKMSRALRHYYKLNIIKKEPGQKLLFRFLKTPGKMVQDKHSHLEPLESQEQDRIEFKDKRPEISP
Outline: as §1

[13] = biological target: T9, ELF5 (Homo sapiens, UniProt Q9UKW6-2 1-255); settings: protein: recombinant; tags: N-terminal GST; dsDNA, one strand shown
T9 sequence: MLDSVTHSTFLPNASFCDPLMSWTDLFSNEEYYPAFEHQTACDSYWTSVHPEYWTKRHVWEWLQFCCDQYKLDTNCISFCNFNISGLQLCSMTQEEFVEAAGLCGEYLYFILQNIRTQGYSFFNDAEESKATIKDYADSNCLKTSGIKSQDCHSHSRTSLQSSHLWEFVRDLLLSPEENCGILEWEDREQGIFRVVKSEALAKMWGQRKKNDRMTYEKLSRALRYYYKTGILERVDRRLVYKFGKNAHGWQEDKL
Outline: as §1

[14] = biological target: T10, ETV3 (Homo sapiens, UniProt P41162-2 1-143); settings: protein: recombinant; tags: N-terminal GST; dsDNA, one strand shown
T10 sequence: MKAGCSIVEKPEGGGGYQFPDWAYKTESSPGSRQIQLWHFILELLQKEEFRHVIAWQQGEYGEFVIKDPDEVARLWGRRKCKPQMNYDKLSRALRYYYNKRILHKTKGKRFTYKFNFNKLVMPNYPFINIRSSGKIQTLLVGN
Outline: as §1

[15] = biological target: ETV6 (Homo sapiens, UniProt P41212 1-452); settings: protein: recombinant; tags: N-terminal GST; dsDNA, one strand shown
Chain of ETV6 (P41212 whole entry): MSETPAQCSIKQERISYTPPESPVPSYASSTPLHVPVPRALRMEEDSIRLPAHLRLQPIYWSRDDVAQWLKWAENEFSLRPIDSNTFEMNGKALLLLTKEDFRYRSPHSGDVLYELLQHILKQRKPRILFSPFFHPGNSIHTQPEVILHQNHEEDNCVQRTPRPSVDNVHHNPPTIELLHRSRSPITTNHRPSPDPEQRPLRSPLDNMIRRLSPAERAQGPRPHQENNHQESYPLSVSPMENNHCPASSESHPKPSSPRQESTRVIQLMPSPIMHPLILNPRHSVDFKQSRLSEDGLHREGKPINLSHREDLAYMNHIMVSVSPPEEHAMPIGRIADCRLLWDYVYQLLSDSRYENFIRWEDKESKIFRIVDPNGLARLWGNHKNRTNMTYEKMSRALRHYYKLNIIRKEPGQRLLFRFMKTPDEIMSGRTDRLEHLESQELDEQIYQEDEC
Outline: as §1

[16] = biological target: CRX (Homo sapiens, UniProt O43186 1-299); settings: protein: recombinant; tags: N-terminal GST; dsDNA, one strand shown
Chain of CRX (O43186 whole entry): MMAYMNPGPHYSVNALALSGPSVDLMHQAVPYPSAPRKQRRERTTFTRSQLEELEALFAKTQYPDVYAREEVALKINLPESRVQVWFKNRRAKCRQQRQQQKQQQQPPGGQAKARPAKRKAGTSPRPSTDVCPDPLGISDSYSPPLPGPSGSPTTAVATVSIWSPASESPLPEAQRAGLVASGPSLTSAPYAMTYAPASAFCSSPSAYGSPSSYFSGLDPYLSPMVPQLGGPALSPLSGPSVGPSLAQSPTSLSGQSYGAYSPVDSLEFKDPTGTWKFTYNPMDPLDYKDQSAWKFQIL
Outline: as §1

[17] = biological target: T11, ETV2 (Homo sapiens, UniProt O00321 1-342); settings: protein: recombinant; tags: N-terminal GST; dsDNA, one strand shown
T11 sequence: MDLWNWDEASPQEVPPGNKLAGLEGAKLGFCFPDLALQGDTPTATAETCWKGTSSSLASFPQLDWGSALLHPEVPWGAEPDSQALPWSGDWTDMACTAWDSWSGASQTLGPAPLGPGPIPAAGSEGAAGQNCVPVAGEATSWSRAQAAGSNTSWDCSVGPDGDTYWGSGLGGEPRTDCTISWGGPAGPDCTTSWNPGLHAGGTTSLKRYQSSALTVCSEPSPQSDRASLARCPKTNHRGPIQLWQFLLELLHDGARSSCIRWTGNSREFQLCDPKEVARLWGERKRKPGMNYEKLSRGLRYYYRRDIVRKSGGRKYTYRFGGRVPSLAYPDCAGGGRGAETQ
Outline: as §1

| Sequence | binding signal [1] | binding signal [2] | binding signal [3] | binding signal [4] | binding signal [5] | binding signal [6] | binding signal [7] | binding signal [8] | binding signal [9] | binding signal [10] | binding signal [11] | binding signal [12] | binding signal [13] | binding signal [14] | binding signal [15] | binding signal [16] | binding signal [17] |
| --- | --- | --- | --- | --- | --- | --- | --- | --- | --- | --- | --- | --- | --- | --- | --- | --- | --- |
| AACGTC | 1.06 fold enrichment (6-mer frequency, TF over GST control) | 1.04 fold enrichment (6-mer frequency, TF over GST control) | 1.01 fold enrichment (6-mer frequency, TF over GST control) | 1.13 fold enrichment (6-mer frequency, TF over GST control) | 1.09 fold enrichment (6-mer frequency, TF over GST control) | 1.13 fold enrichment (6-mer frequency, TF over GST control) | 1.11 fold enrichment (6-mer frequency, TF over GST control) | 1.01 fold enrichment (6-mer frequency, TF over GST control) | 1.03 fold enrichment (6-mer frequency, TF over GST control) | 1.14 fold enrichment (6-mer frequency, TF over GST control) | 1.11 fold enrichment (6-mer frequency, TF over GST control) | 1.11 fold enrichment (6-mer frequency, TF over GST control) | 1.1 fold enrichment (6-mer frequency, TF over GST control) | 1.07 fold enrichment (6-mer frequency, TF over GST control) | 1.05 fold enrichment (6-mer frequency, TF over GST control) | – | – |
| AAATCG | 1 fold enrichment (6-mer frequency, TF over GST control) | 1.04 fold enrichment (6-mer frequency, TF over GST control) | 1.18 fold enrichment (6-mer frequency, TF over GST control) | 1 fold enrichment (6-mer frequency, TF over GST control) | 1.11 fold enrichment (6-mer frequency, TF over GST control) | 1.03 fold enrichment (6-mer frequency, TF over GST control) | 1.05 fold enrichment (6-mer frequency, TF over GST control) | – | 1.09 fold enrichment (6-mer frequency, TF over GST control) | – | – | 1.08 fold enrichment (6-mer frequency, TF over GST control) | – | 1.03 fold enrichment (6-mer frequency, TF over GST control) | 1.05 fold enrichment (6-mer frequency, TF over GST control) | 1.26 fold enrichment (6-mer frequency, TF over GST control) | – |
| CTTACG | 1.06 fold enrichment (6-mer frequency, TF over GST control) | 1.12 fold enrichment (6-mer frequency, TF over GST control) | 1.14 fold enrichment (6-mer frequency, TF over GST control) | 1.02 fold enrichment (6-mer frequency, TF over GST control) | 1.14 fold enrichment (6-mer frequency, TF over GST control) | 1.11 fold enrichment (6-mer frequency, TF over GST control) | – | 1.09 fold enrichment (6-mer frequency, TF over GST control) | 1.05 fold enrichment (6-mer frequency, TF over GST control) | 1.13 fold enrichment (6-mer frequency, TF over GST control) | 1.1 fold enrichment (6-mer frequency, TF over GST control) | 1.1 fold enrichment (6-mer frequency, TF over GST control) | 1.15 fold enrichment (6-mer frequency, TF over GST control) | 1.15 fold enrichment (6-mer frequency, TF over GST control) | 1 fold enrichment (6-mer frequency, TF over GST control) | 1.5 fold enrichment (6-mer frequency, TF over GST control) | 1.1 fold enrichment (6-mer frequency, TF over GST control) |
